# TROY NFkB inh = blocks TROY-dependent signaling in reporter cells | inhibition, % at 10 µM | hit rate 0.98% among 360,000 | Q293 LMP1-TROYcd NF-kB luciferase reporter, 4 h | AID 1347056;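 active means compounds whose plate-normalised and pattern-corrected inhibition of the luciferase reporter signal at the single screening dose is 50% or more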
# Peg3 prom inh = Peg3 promoter activity inhibition; AID 588405; hit rate 1.7% among 360,000; inhibition, % at 20 µM; HeLa PEG-Prom luciferase reporter, luminescence, overnight;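 active means inhibition of at least 50% at 20 µM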
# CF NFkB block = cystic fibrosis NF-kB activation inhibition. KKLEB NF-kB-GFP reporter, PAF-induced, GFP fluorescence overnight. hit rate 0.86% among 360,000. inhibition, % at 5 µM. AID 588850;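 active means at least 50% inhibition at 5 µM, scaled per plate between neutral and stimulator controls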;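 further: PAF is a Pseudomonas aeruginosa culture filtrate used as stimulus; plate controls were PAF-stimulated DMSO wells for no effect and unstimulated DMSO wells for full effect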
# HIF-2a block = inhibitors of HIF-2a; inhibition, % at 18.8 µM; AID 624352; 786-0 RCC cells HIF-2a reporter, luciferase luminescence, overnight; hit rate 0.72% among 360,000;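 active means inhibition of the luminescence signal of 40% or more relative to plate controls, in a single-dose primary screen at 18.75 µM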
# TWEAK-Fn14 inh = blocks TWEAK-Fn14 interaction in a reporter cell assay | TWEAK-stimulated Fn14 reporter cells, luciferase luminescence, 8 h | inhibition, % at 10 µM | hit rate 2% among 360,000 | AID 1159606; in the data active means inhibition above about 50%
# KKLEB tox = CF airway cell cytotoxicity counter-screen; hit rate 0.36% among 360,000; activity change (cytotoxicity), % at 5 µM; KKLEB CF airway cells viability, ATPlite luminescence, overnight; hits give low values; cells stimulated with P. aeruginosa culture filtrate;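 active means corrected activity change at or below -50% at 5 µM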
# CF NFkB inh conf = CF NF-kB inhibition confirmation, single concentration | shares compounds with CF NFkB block | KKLEB CF airway cells, PAF-induced NF-kB-GFP fluorescence, overnight | inhibition, % at 5 µM | hit rate 64% among 1,300 | AID 602472; in the data active means inhibition above about 40%;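 further: stimulus PAF is a Pseudomonas aeruginosa filtrate and not platelet activating factor; plate controls were DMSO wells with stimulus for no effect and unstimulated DMSO wells for full effect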
# Active calls of the source: *; . = no result given. A selection: hits, their analogues and other compounds. The true share with any hit is near 4%.
SMILES,TROY NFkB inh,Peg3 prom inh,CF NFkB block,HIF-2a block,TWEAK-Fn14 inh,KKLEB tox,CF NFkB inh conf
CC(C)(C)N1C(=O)c2ccc(C(=O)Nc3ccc(C(=O)O)cc3)cc2C1=O,8,11,10,12,12,-7,.
O=C(Nc1ccc2oc(-c3ccccc3)nc2c1)c1cc(-n2cnnc2)ccc1Cl,-34,-118,-20,-217,32,10,.
c1cncc(CNc2ncnc3ccc(-c4ccc5c(c4)OCO5)cc23)c1,12,18,36,24,4,-2,29
O=[N+]([O-])c1ccc(Br)c(CN2CCN(c3ncc(Cc4ccccc4)cn3)CC2)c1,.,.,.,-2,.,.,.
CN(CC(=O)Nc1ccccc1Br)C(=O)CNC(=O)c1ccc(Oc2ccccc2)cc1,-37,-103,4,-108,-13,-3,.
COc1cc(CCc2ccccc2)c(C(=O)O)c(O)c1C/C=C(/C)CCC=C(C)C,42,57*,60*,-1,44,-19,71*
O=C(NNc1ccccc1Br)C(O)(c1cccc(C(F)(F)F)c1)c1cccc(C(F)(F)F)c1,57*,54*,57*,24,73*,-47,83*
Cc1ccc(-c2nc3c4ccccc4ccn3c2Cc2ccccc2)cc1,-9,-73,-4,-89,8,14,.
COc1ccc(S(=O)(=O)N2c3cc(C)ccc3OCC2C(C)(C)C)cc1 (configuration not stated),22,18,50*,11,17,-38,59*
COc1ccc(CN2C(=O)C(C)Nc3ncnc(N4CCc5ccccc5C4)c32)cc1 (configuration not stated),-6,16,25,11,16,-8,.
Cc1cccc(N2CCN(C(=O)CCn3c(=S)[nH]c4cc5c(cc4c3=O)OCO5)CC2C)c1 (configuration not stated),20,63*,69*,-8,47,1,101*
Cc1cccc(N2CCN(C(=O)c3ccc(S(=O)(=O)N(C)c4ccccc4)cc3)CC2)c1C,30,35,54*,11,61*,-31,44*
COc1ccccc1C(=O)Nc1ccccc1N1CCN(C(=O)c2ccc(Cl)cc2)CC1,22,21,4,1,2,3,.
CC(=O)Nc1ccc(S(=O)(=O)N2c3ccccc3C(C)=CC2(C)C)cc1,32,22,54*,34,9,-17,65*
COc1ccc(-c2oc3ccc(-c4ccc5c(c4)OCO5)cc3c2C#CC2(O)CCCCC2)cc1,5,10,61*,-4,-6,-37,53*
COc1ccc(NC(=O)Nc2nnc(-c3ccncc3)s2)cc1,5,-106,58*,-174,43,-21,53*
C=C1C(=O)OC2C=C(CO)CCC=C(CO)CC(OC(=O)C(C)C)C12 (configuration not stated),-6,64*,87*,9,32,-15,45*
CCc1nc2ccc(C(=O)NCc3ccc(OC)cc3)cn2c1N(CCC(C)C)CCN(C)C,-2,-4,0,7,3,-8,.
Cn1cc([N+](=O)[O-])c(C(=O)Nc2sc3c(c2C#N)CCC3)n1,-7,-41,58*,-12,0,-14,-82
CC(C)(C)c1ccc(C(=O)O/N=C(\N)Cc2cccs2)cc1,-26,6,61*,-63,-153,-21,18
Cc1c2ccncc2cc2c1[nH]c1ccccc12,15,50,55*,18,43,-46,21
O=c1[nH]nc(Sc2ncnc3sccc23)n1CCc1ccccc1,22,44,54*,29,57*,-21,45*
O=C(NCc1ccc(Cl)cc1)N1CCN(C(=O)c2ccccc2)CC1,-21,5,-7,17,18,8,.
COC1(OC)C=CC(=O)C=C1NC(=O)c1ccccc1OC(C)=O,5,50*,66*,-2,63*,6,69*
CC(=O)Nc1sc(C)c(C)c1C(=O)OCC(=O)NCc1ccc(F)cc1,7,17,-1,-4,-9,-5,.
SMILES,TROY NFkB inh,Peg3 prom inh,CF NFkB block,HIF-2a block,TWEAK-Fn14 inh,KKLEB tox,CF NFkB inh conf
COc1ccccc1N1CCN(C(=O)c2ccc3c(Cl)c4c(nc3c2)CCCC4)CC1,1,27,53*,-5,-22,-12,-95
Nc1sc(-c2ccccc2)cc1-c1n[nH]c(=S)n1C1CCCCC1,-18,45,2,20,19,7,.
COc1ccc(-c2oc3ccc(-c4ccc(OC)nc4)cc3c2C#CC2(O)CCCCC2)cc1,-23,2,64*,-2,-49,-37,54*
Cc1ccc(-c2onc3ccc(C(=O)/C=C/N(C)C)cc23)cc1,-53,-28,68*,-39,17,-3,47*
COc1cc(NC(=O)c2cc3cccc(OC)c3o2)cc(C(=O)Nc2cccc(C(F)(F)F)c2)c1,16,41,62*,6,57*,-27,70*
CC(=O)Nc1cccc(/C(C)=N/N2C(C)CCCC2C)c1 (configuration not stated),-10,-10,14,13,11,-8,.
O=C1NC(=O)C(=Cc2ccc(Cl)cc2Cl)S1,54*,-148,54*,-223,30,7,37
COc1ccc(-c2oc3ccccc3c(=O)c2OCC(=O)O)cc1,-4,-5,-6,7,18,7,.
Cc1ccc(CNc2ncnc3ccc(-c4ccoc4C)cc23)o1,-5,18,74*,15,65*,-5,97*
CCOC(=O)c1sc(NC(=O)c2cccs2)cc1C,-41,-402,-11,-341,-40,-5,.
NC(Cc1ccc(Cl)cc1)c1csc(Nc2cc(NCCCO)ncn2)n1 (configuration not stated),14,17,28,11,-3,-10,.
O=C(C=Cc1ccccc1O)c1ccccc1O,8,19,71*,-5,62*,-45,13
O=C(CSc1ncccn1)NCC1CCCO1 (configuration not stated),-3,-13,21,7,4,-14,.
C=C1C(=O)O[C@@H]2[C@H]3O[C@]3(C)CC/C=C(\C)CC[C@@H]12,18,49,69*,19,39,23,77*
CCN(CC)C(=O)COc1ccc(-c2nnc(N3CCCCC3)c3ccccc23)cc1,14,8,-11,22,-10,-1,.
CCCOc1cccc(-c2cc(C(=O)N/N=C/c3cccnc3)c3ccccc3n2)c1,21,-44,-4,-144,-29,-12,.
O=C1C=C(c2cc(F)ccc2F)C[C@@H](c2ccc(F)cc2)C1,-13,4,17,-10,-15,0,.
O=C(CSc1nc(=O)n2cc(Cl)ccc2n1)Nc1cccc2ccccc12,-6,6,7,9,1,-9,.
CC(C)(C)S(=O)N1Cc2cc(C(=O)NCC(F)(F)F)nc(-c3cccc(-c4cccc(F)c4)c3)c2[C@@H]1CCO (some centres not stated),7,69*,78*,15,53*,-10,65*
Cc1ccc(S(=O)(=O)N2CCC(C(=O)Nc3ccc(N4CCOCC4)cc3)CC2)cc1C,-9,4,-7,-3,-5,-9,.
